Source: publication PMC5540273 (PLoS ONE, 2017)

Key:
Settings in all cases: concentration: 1 μM, replicates: in singlicate; n = 1
PYK2 = tested on: T1, PYK2
T1 construct: gene PTK2B

QSK = tested on: QSK
RAF1 = tested on: RAF1
RET = tested on: RET
RIOK1 = tested on: RIOK1
RIOK2 = tested on: RIOK2
RIOK3 = tested on: RIOK3
RIPK1 = tested on: RIPK1
RIPK2 = tested on: RIPK2
RIPK4 = tested on: RIPK4
RIPK5 = tested on: RIPK5
ROCK1 = tested on: ROCK1
ROCK2 = tested on: ROCK2
ROS1 = tested on: ROS1
[1] = tested on: RPS6KA4(Kin.Dom.1-N-terminal)
[2] = tested on: RPS6KA4(Kin.Dom.2-C-terminal)
[3] = tested on: RPS6KA5(Kin.Dom.1-N-terminal)
[4] = tested on: RPS6KA5(Kin.Dom.2-C-terminal)
[5] = tested on: T2, RSK1(Kin.Dom.1-N-terminal)
T2 construct: gene RPS6KA1

[6] = tested on: T3, RSK1(Kin.Dom.2-C-terminal)
T3 construct: gene RPS6KA1
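Note: KINOMEscan kinase panel screen.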

SMILES | %Inh (PYK2) [%] | %Inh (QSK) [%] | %Inh (RAF1) [%] | %Inh (RET) [%] | %Inh (RIOK1) [%] | %Inh (RIOK2) [%] | %Inh (RIOK3) [%] | %Inh (RIPK1) [%] | %Inh (RIPK2) [%] | %Inh (RIPK4) [%] | %Inh (RIPK5) [%] | %Inh (ROCK1) [%] | %Inh (ROCK2) [%] | %Inh (ROS1) [%] | %Inh [1] [%] | %Inh [2] [%] | %Inh [3] [%] | %Inh [4] [%] | %Inh [5] [%] | %Inh [6] [%]
CN(C(=O)c1ccc(-c2cc(-c3c[nH]nc3-c3ccccn3)ccn2)cc1)C1CCOCC1 [GW810083] | 0 | 0 | 0 | 17 | 54 | 0 | 33 | 0 | 0 | 69 | 0 | 31 | 20 | 0 | 0 | 0 | 0 | 0 | 0 | 0
O=C1NC(=O)C(N2CCc3ccccc32)=C1c1cccc(Cl)c1 [SB-408010] | 12 | 0 | 0 | 4 | 5 | 0 | 30 | 0 | 0 | 0 | 9 | 0 | 0 | 0 | 4 | 0 | 9 | 0 | 0 | 11
NS(=O)(=O)CCc1cccc(Nc2nccc(-c3c(-c4cccc(NC(=O)c5c(F)cccc5F)c4)nn4ccccc34)n2)c1 [GSK336735] | 29 | 0 | 92.8 | 99.9 | 38 | 17 | 26 | 10 | 97.9 | 4 | 10 | 24 | 0 | 79 | 53 | 0 | 63 | 6 | 100 | 0
CN1c2ccc(NCc3ccc(F)cc3)cc2-c2c(cnn2C)S1(=O)=O | 0 | 10 | 1 | 0 | 10 | 0 | 0 | 3 | 0 | 0 | 0 | 0 | 0 | 0 | 0 | 0 | 0 | 0 | 0 | 20
N#Cc1c(N2CCOCC2)sc(-c2ccn[nH]2)c1-c1ccc(Cl)cc1 | 0 | 0 | 11 | 0 | 0 | 0 | 0 | 6 | 0 | 35 | 15 | 11 | 0 | 8 | 0 | 3 | 0 | 7 | 17 | 18
CCc1ccnc(/C=C/c2n[nH]c3cc(Sc4ccccc4C(=O)NC)ccc23)c1 | 0 | 0 | 0 | 83 | 0 | 0 | 0 | 0 | 43 | 0 | 0 | 0 | 0 | 19 | 0 | 0 | 0 | 0 | 0 | 3
Cc1cccc(-c2nc(-c3ccc(S(C)(=O)=O)cc3)sc2-c2ccncc2)c1 | 2 | 8 | 25 | 14 | 19 | 27 | 0 | 0 | 59 | 0 | 18 | 16 | 0 | 23 | 0 | 3 | 11 | 9 | 0 | 34
COCCNC(=O)c1ccc(-c2cc(C(=O)NC3CC3)cc(F)c2C)cc1 [GW868318] | 4 | 26 | 7 | 0 | 0 | 7 | 0 | 0 | 8 | 47 | 38 | 37 | 47 | 5 | 36 | 6 | 18 | 21 | 21 | 18
CNc1ncnc2[nH]ncc12 [SKF-18355] | 0 | 5 | 23 | 0 | 0 | 0 | 0 | 0 | 0 | 22 | 8 | 91.5 | 84 | 0 | 23 | 0 | 0 | 17 | 0 | 15
CCCCCc1nc2c(N)ncnc2n1CCCCC [SKF-97255] | 21 | 7 | 11 | 0 | 0 | 0 | 0 | 0 | 22 | 7 | 8 | 90.1 | 59 | 1 | 6 | 0 | 14 | 9 | 8 | 11
N#Cc1ccc(-c2cc(-c3c[nH]nc3-c3ccccn3)ccn2)cc1 [GW693028] | 0 | 12 | 1 | 12 | 0 | 0 | 0 | 0 | 49 | 5 | 0 | 28 | 3 | 0 | 5 | 0 | 19 | 10 | 13 | 0
[2H]C([2H])(c1cccc(C(F)(F)F)c1C)n1ccn2c(=O)nc(N3CCOCC3)cc12 [GSK2336394] | 4 | 0 | 10 | 14 | 23 | 6 | 0 | 0 | 7 | 5 | 0 | 8 | 0 | 22 | 17 | 0 | 2 | 0 | 5 | 0
NS(=O)(=O)c1cccc(-c2ccc3nccc(-c4cccc(S(N)(=O)=O)c4)c3c2)c1 [GW867253] | 12 | 13 | 0 | 0 | 0 | 0 | 0 | 0 | 3 | 0 | 11 | 37 | 37 | 0 | 0 | 0 | 4 | 7 | 0 | 23
Cc1nnc(-c2ccc3occ(-c4ccc(C(C)O)cc4)c3c2)o1 (centres unmarked) | 2 | 5 | 100 | 11 | 0 | 36 | 0 | 1 | 20 | 0 | 0 | 5 | 0 | 0 | 9 | 25 | 20 | 0 | 9 | 1
COc1cc2c(cc1OCCN1CCN(C)CC1)ncc1c3ccc(C#N)cc3[nH]c21 | 2 | 67 | 0 | 29 | 93.1 | 24 | 85 | 14 | 49 | 15 | 33 | 98.1 | 99.4 | 0 | 0 | 0 | 0 | 71 | 0 | 26
Cn1ccc2ncnc(Oc3ccc(NC(=O)Nc4ccncc4)c(Cl)c3)c21 | 0 | 0 | 12 | 1 | 0 | 0 | 23 | 0 | 0 | 0 | 0 | 0 | 0 | 0 | 0 | 0 | 13 | 0 | 0 | 0
